# Reference: the supplement of paper PMC6555819
# Tested on: PPARg:RXRa (NR concentration 180 nM, RXRa partner concentration 90 nM)
# Assay: PBM binding z-score (relative to random genomic background probes); higher = stronger binding; sequences stand for … in GC…GCGATTGACAGCGTAGAATGAAGG
# Method in brief: (§1)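 Binding buffer was PBS pH 7.4 with 2% milk, 0.02% Triton X-100, 1 mM DTT, 0.2 mg/mL BSA and 0.4 mg/ml salmon testes DNA. In it, ligand-free nuclear receptor dimers were incubated 1 h on custom Agilent 4×180K protein-binding microarrays carrying double-stranded probes. Antibodies against each partner (one per run) detected binding, and z-scores were calculated against random background probes after regression normalization of scanned fluorescence.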
row,Sequence,PBM binding z-score
1,ACGGACAGGTGAGTGAAGGTAACTCAGCTGGACG,0.452
2,ATCTCTAGGTAACCAAGTTCAGTGGATGCCGAAC,0.437
3,CCTAGCAGGCCAATCTGGGGCACTCAAGGCTTGA,0.549
4,CGTCCAAGGACAAAGGTCAGTGAAGAGATGACGG,5.79
5,GATACAGGGTCAAGGCTAGAGTACGCGTATTGAT,5.73
6,AATACAGGGTCTTCGTAGGCCAGAGTACGCACAG,0.75
7,CCTACTGGGCCAAGGTCATGGATCAGTCAAAGCA,4.52
8,GGAACGCGGGCAAAGTTGATAGCATCTGTCGACG,2.51
9,ACTATTAGTTGAGACGATGGCAACCGATAGGTTG,0.598
10,CAGCCTATGTCAGGGCCAGTATAGGAGGAACGTT,0.129
11,CCGACTGGGGCTAGGTTACCATAACGCACAGCCA,0.784
12,CGAACTAGGTCATTGACAGGACTGTGAATAGTAA,7.38
13,CGAACGAGGGCCTGAGTTGATAGCAAATGCCGAT,0.336
14,GCTAGTAGGCCATTTGGGTCACTCAATGACGGGC,2.27
15,GCTGCTAGGTGAGGTTGGTCAGCTAACGGGTACG,-0.331
16,ATACCAGGGTGATCGTGAGGTCGTTGATACTAAC,0.781
17,GCTAGCAGGCCATTTGGGTGACTCAATGACGGGC,0.218
18,GCTGCTAGGTCAGGTTGGTCAGCAAACGGGTACG,0.5

# Tested on: PPARg:RXRa 270nM:90nM, anti-RXR (NR concentration 270 nM, RXRa partner concentration 90 nM)
# Assay: as above
# Method in brief: as §1
row,Sequence,PBM binding z-score
1,CCTAGTTGGTCAGCAGGTCACACACCGGATATGA,2.51
2,AGTCAAAGTTCAGGAGGAGGTAACGTAAAGCACG,5.22
3,CCAGACAGGTGAGAAGTTAACTCAGCCTCGATTA,1.25
4,TCGAGTAGGTTAGTCGGGGCATTAAGCCAACATA,0.922
5,CCTTCTGGGCCACGAAAGGTCATTGATTCAGTGA,4.4
6,TGTCAAAGTTCAAAGGTAACGTTAGTATCCACAC,7.52
7,GCGAGTTGGTCAGTAAAAGGTCACACACCGGTCG,4.71
8,ATATGTAGGTTAAGGGACATTCAGGTTGGTTCGC,6.51
9,CCTATTAGTTGGCCATAAGGGCAACCGAAGCTCG,0.665
10,GCTGCTAGGTCAAATGATGGTCAGCTAAAGCTCG,3.57
11,GCAGACAGGTGAAACGCAGGTCACTCAGGGTGGC,1.01
12,TCTATTAGTTGATTAGGACAACCGAAACAGCGGA,2.18
13,ACTATTAGTTGACTCAGGGCAACCGATACGACGC,0.163
14,ATCTCTACGTAAAGATAGTTCAGTGAATGCAAAT,0.104
15,CGTTACGGGTCACGAGGTTATAGCACGACGAGCG,6.69
16,TTTCAAAGTTCAAAGGTAACGTAAGTATCCACAC,6.43
17,TCTGGCAGGCCAGAGGGTCACTCAAGAGGTACGG,1.48
18,TCATATAGGTAAAGGTGTAAGTCGAACGATATGA,3.83
19,TTATATAGGTAAAGGTGAAAGTCGAACGATATGA,6.26
20,GATACAGGGTCACGGCCAGAGTACGCGTATTGAT,7.43

row,Sequence,PBM binding z-score
1,GCTAGCAGGCAATTTGGGTCACTCAATGACGGGC,0.964
2,CCTAGCCGGCCAGGGTCACTCAAGCATTTCGCTT,0.958
3,ACGGACAGGTGAGTGAAGGTAACTCAGCTGGACG,0.12
4,ATCTCTAGGTAACCAAGTTCAGTGGATGCCGAAC,0.741
5,CCTAGCAGGCCAATCTGGGGCACTCAAGGCTTGA,0.547
6,CGTCCAAGGACAAAGGTCAGTGAAGAGATGACGG,5.86
7,GATACAGGGTCAAGGCTAGAGTACGCGTATTGAT,5.61
8,AATACAGGGTCTTCGTAGGCCAGAGTACGCACAG,0.174
9,CCTACTGGGCCAAGGTCATGGATCAGTCAAAGCA,4.76
10,GGAACGCGGGCAAAGTTGATAGCATCTGTCGACG,4.63
11,ACTATTAGTTGAGACGATGGCAACCGATAGGTTG,-0.0569
12,CAGCCTATGTCAGGGCCAGTATAGGAGGAACGTT,-0.472
13,CCGACTGGGGCTAGGTTACCATAACGCACAGCCA,0.0405
14,CGAACTAGGTCATTGACAGGACTGTGAATAGTAA,6.1
15,CGAACGAGGGCCTGAGTTGATAGCAAATGCCGAT,-0.582
16,GCTAGTAGGCCATTTGGGTCACTCAATGACGGGC,2.41
17,GCTGCTAGGTGAGGTTGGTCAGCTAACGGGTACG,-0.69
18,ATACCAGGGTGATCGTGAGGTCGTTGATACTAAC,0.722
19,GCTAGCAGGCCATTTGGGTGACTCAATGACGGGC,-0.431
20,GCTGCTAGGTCAGGTTGGTCAGCAAACGGGTACG,0.829

# Tested on: PPARg:RXRa 30nM:10nM, anti-RXR (NR concentration 30 nM, RXRa partner concentration 10 nM)
# Assay: as above
# Method in brief: as §1
row,Sequence,PBM binding z-score
1,CCTAGTTGGTCAGCAGGTCACACACCGGATATGA,0.854
2,AGTCAAAGTTCAGGAGGAGGTAACGTAAAGCACG,2.38
3,CCAGACAGGTGAGAAGTTAACTCAGCCTCGATTA,-0.0978
4,TCGAGTAGGTTAGTCGGGGCATTAAGCCAACATA,1.05
5,CCTTCTGGGCCACGAAAGGTCATTGATTCAGTGA,1.82
6,TGTCAAAGTTCAAAGGTAACGTTAGTATCCACAC,5.52
7,GCGAGTTGGTCAGTAAAAGGTCACACACCGGTCG,2.22
8,ATATGTAGGTTAAGGGACATTCAGGTTGGTTCGC,4.44
9,CCTATTAGTTGGCCATAAGGGCAACCGAAGCTCG,-0.257
10,GCTGCTAGGTCAAATGATGGTCAGCTAAAGCTCG,0.844
11,GCAGACAGGTGAAACGCAGGTCACTCAGGGTGGC,-0.357
12,TCTATTAGTTGATTAGGACAACCGAAACAGCGGA,4.26
13,ACTATTAGTTGACTCAGGGCAACCGATACGACGC,0.201
14,ATCTCTACGTAAAGATAGTTCAGTGAATGCAAAT,0.0785
15,CGTTACGGGTCACGAGGTTATAGCACGACGAGCG,2.7
16,TTTCAAAGTTCAAAGGTAACGTAAGTATCCACAC,3.39
17,TCTGGCAGGCCAGAGGGTCACTCAAGAGGTACGG,0.732
18,TCATATAGGTAAAGGTGTAAGTCGAACGATATGA,4.04
19,TTATATAGGTAAAGGTGAAAGTCGAACGATATGA,4.77
20,GATACAGGGTCACGGCCAGAGTACGCGTATTGAT,3.93

row,Sequence,PBM binding z-score
1,GCTAGCAGGCAATTTGGGTCACTCAATGACGGGC,-0.305
2,CCTAGCCGGCCAGGGTCACTCAAGCATTTCGCTT,-0.474
3,ACGGACAGGTGAGTGAAGGTAACTCAGCTGGACG,-0.363
4,ATCTCTAGGTAACCAAGTTCAGTGGATGCCGAAC,0.192
5,CCTAGCAGGCCAATCTGGGGCACTCAAGGCTTGA,-0.732
6,CGTCCAAGGACAAAGGTCAGTGAAGAGATGACGG,3.8
7,GATACAGGGTCAAGGCTAGAGTACGCGTATTGAT,2.19
8,AATACAGGGTCTTCGTAGGCCAGAGTACGCACAG,0.334
9,CCTACTGGGCCAAGGTCATGGATCAGTCAAAGCA,1.8
10,GGAACGCGGGCAAAGTTGATAGCATCTGTCGACG,1.85
11,ACTATTAGTTGAGACGATGGCAACCGATAGGTTG,0.0135
12,CAGCCTATGTCAGGGCCAGTATAGGAGGAACGTT,-0.514
13,CCGACTGGGGCTAGGTTACCATAACGCACAGCCA,-0.564
14,CGAACTAGGTCATTGACAGGACTGTGAATAGTAA,4.05
15,CGAACGAGGGCCTGAGTTGATAGCAAATGCCGAT,-0.305
16,GCTAGTAGGCCATTTGGGTCACTCAATGACGGGC,0.459
17,GCTGCTAGGTGAGGTTGGTCAGCTAACGGGTACG,-1.04
18,ATACCAGGGTGATCGTGAGGTCGTTGATACTAAC,0.104
19,GCTAGCAGGCCATTTGGGTGACTCAATGACGGGC,-0.682
20,GCTGCTAGGTCAGGTTGGTCAGCAAACGGGTACG,-0.344
